Measured values reported in PubChem BioAssay (EPA / NIEHS).
Inconclusive results are not listed. Activity calls are given as the source filed them. Rule for the calls: active = hit-call score of the fitted dose curve at least 0.9, where 1 is the maximum; inconclusive = response in the unintended direction; inactive = score below 0.9.

The compounds below were run on xenobiotic metabolism (CYP1A1), CYP1A1 (gene 1543) (assay: CLD_CYP1A1_6hr: CellzDirect (CLD) Gene Expression Assay for xenobiotic metabolism (CYP1A1) at 6 hours (AID 2283661);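 for AC50: potency for transcript induction above DMSO vehicle baseline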).
Experimental: CLD_6hr is a cell-based, multiplexed-readout assay that uses hepatocyte, a human liver primary cell, with measurements taken at 6 hours after chemical dosing in a 96-well plate.CLD_CYP1A1_6hr is one of 16 assay component(s) measured or calculated from the CLD_6hr assay. It is designed to make measurements of mRNA induction, a form of inducible reporter, as detected with chemiluminescence signals by Quantitative Nuclease Protection Assay (qNPA) technology.Data from the assay component CLD_CYP1A1_6hr was analyzed at the endpoint, CLD_CYP1A1_6hr, in the positive analysis fitting direction relative to DMSO as the negative control and baseline of activity. Using a type of inducible reporter, gain-of-signal activity can be used to understand changes in the reporter gene as they relate to the gene CYP1A1. Furthermore, this assay endpoint can be referred to as a primary readout. To generalize the intended target to other relatable targets, this assay endpoint is annotated to the cyp intended target family, where subfamily is xenobiotic metabolism.
Human hepatocyte cultures were treated daily for two consecutive days with fresh dosing solutions containing appropriate concentrations of the 320 ToxCast chemicals (chemical identities were blinded to CellzDirect and other ToxCast collaborators), vehicle control (0.2% DMSO), and positive control inducers as summarized in Table 1. Due to the large number of treatment groups and chemicals examined, the ToxCast chemicals were divided into two groups (spanning two independent cultures of hepatocytes from separate donor preparations (Hu778: ToxCast plates 1 and 2; Hu776: ToxCast plates 3 and 4). Each preparation of human hepatocyte cultures was treated with respective vehicle control, medium only control, set of six positive controls/reference chemicals for the five hepatic receptor pathways, and a subset of eight of the ToxCast chemicals (indoxacarb, pyrithiobac-sodium, norflurazon, cyhalofop-butyl, methomyl, thiram, acetochlor, and propiconazole). These replicate data, coupled with internal replicates designed within the blinded ToxCast chemical library, provided additional data to evaluate interindividual differences between hepatocyte preparations and their potential impact on chemical profiles.Cell morphology and integrity were evaluated using phase-contrast microscopy as an indicator of hepatocyte cell health (Tyson & Green, 1987). Cultures for each treatment group (i.e., media, vehicle [0.2% DMSO], positive control inducers [multiple concentrations], and the ToxCast chemicals [multiple concentrations]) were observed and cell morphology was assessed relative to vehicle control cultures at each harvest time point (0, 6, 24, or 48 h). […] Images were evaluated at the conclusion of the study to assess changes in cell integrity and account for the effects of chemical exposure on uncharacteristic changes in concentration-dependent gene expression profiles. The results from these determinations of apparent cytotoxicity were annotated (yes/no) alongside the corresponding qNPA data for reference.At the conclusion of each treatment period, hepatocyte cultures (96-well) were washed with 1 volume of HBSS, lysed by addition of 25 ul ArrayPlate lysis buffer (HTG, Tucson, AZ), and 70 ul/well of Denaturation Oil, denatured by incubation at 95C for 10 min, and frozen at approximately -70C until analysis by nuclease protection assay (qNPA) (Roberts et al., 2007). For qNPA analysis, cell lysates were thawed at 50C for approximately 30 min, qNPA probes were added, and samples were incubated at 95C for 10 min to begin the detection process by denaturing the target RNA, dissociating the duplexes and secondary structure hybridization. At the conclusion of the hybridization period, S1 nuclease reagent was added to each sample to digest all nonprotected nucleotides at 50C for 60-90 min. […]

Row | Compound | AC50 | outcome
1 | CC(C)(C)C(O)/C(=C\c1ccc(Cl)cc1Cl)n1cncn1 (stereo not given) | 1.89 µM (active) | –
2 | COP(=S)(OC)Oc1ccc([N+](=O)[O-])cc1 | 2.88 µM (active) | –
3 | O=C(O)C(F)(F)C(F)(F)C(F)(F)C(F)(F)C(F)(F)C(F)(F)C(F)(F)F | – | inactive
4 | COC(=O)c1ccccc1S(=O)(=O)NC(=O)N(C)c1nc(C)nc(OC)n1 | 20 µM (active) | –
5 | ClC1C(Cl)C(Cl)C(Cl)C(Cl)C1Cl (stereo not given) | – | inactive
6 | CCS(=O)(=O)c1cccnc1S(=O)(=O)NC(=O)Nc1nc(OC)cc(OC)n1 | – | inactive
7 | COc1nn(CSP(=S)(OC)OC)c(=O)s1 | 1.25 µM (active) | –
8 | Oc1cc(Cl)ccc1Oc1ccc(Cl)cc1Cl | – | inactive
9 | O=[N+]([O-])/N=C1\NCCN1Cc1ccc(Cl)nc1 | – | inactive
10 | CNC(=O)Oc1ccccc1OC(C)C | – | inactive
11 | CCOC1Oc2ccc(OS(C)(=O)=O)cc2C1(C)C (stereo not given) | 3.97 µM (active) | –
12 | CN1CSC(=S)N(C)C1 | – | inactive
13 | CC(C)(C)C(O)C(Oc1ccc(Cl)cc1)n1cncn1 (stereo not given) | 1.55 µM (active) | –
14 | Cc1cc(C)nc(NC(=O)NS(=O)(=O)c2ccccc2C(=O)OC2COC2)n1 | – | inactive
15 | CCN(CC)C(=O)SCc1ccc(Cl)cc1 | – | inactive
16 | OCCOc1ccccc1 | – | inactive
17 | COP(=S)(OC)Oc1ccc(SC)c(C)c1 | 5.13 µM (active) | –
18 | COP(=O)(OC)OC=C(Cl)Cl | 1.9 µM (active) | –
19 | O=C(Nc1ccccc1)Nc1cnns1 | 1.87 µM (active) | –
20 | CCCN(CCOc1c(Cl)cc(Cl)cc1Cl)C(=O)n1ccnc1 | 0.0868 µM (active) | –

Row | Compound | AC50 | outcome
21 | C[C@H]1[C@H](c2ccc(Cl)cc2)SC(=O)N1C(=O)NC1CCCCC1 | – | inactive
22 | O=C(O)CCCOc1ccc(Cl)cc1Cl | – | inactive
23 | O=[N+]([O-])c1c(Cl)c(Cl)c(Cl)c(Cl)c1Cl | – | inactive
24 | O=C(O)COc1ccc(Cl)cc1Cl | 0.459 µM (active) | –
25 | COC(=O)c1ccccc1CS(=O)(=O)NC(=O)Nc1nc(OC)cc(OC)n1 | 20 µM (active) | –
26 | Clc1ccccc1-c1nnc(-c2ccccc2Cl)nn1 | – | inactive
27 | N#CN | – | inactive
28 | O=S(=O)(O)C(F)(F)C(F)(F)C(F)(F)C(F)(F)C(F)(F)C(F)(F)C(F)(F)C(F)(F)F | – | inactive
29 | CCc1ccc(C(=O)NN(C(=O)c2cc(C)cc(C)c2)C(C)(C)C)cc1 | 7.56 µM (active) | –
30 | CC1(C)C(C=C(Cl)Cl)C1C(=O)OC(C#N)c1ccc(F)c(Oc2ccccc2)c1 (stereo not given) | 20 µM (active) | –
31 | CNC(=O)CSP(=S)(OC)OC | 0.275 µM (active) | –
32 | CC(C)OC(=O)Nc1cccc(Cl)c1 | 3.3 µM (active) | –
33 | N#Cc1c(Cl)c(Cl)c(Cl)c(C#N)c1Cl | 36.8 µM (active) | –
34 | COC(=O)c1ccccc1S(=O)(=O)NC(=O)Nc1nc(C)nc(OC)n1 | 20 µM (active) | –
35 | CCOc1nc(NC)nc(NC(=O)NS(=O)(=O)c2ccccc2C(=O)OC)n1 | – | inactive
36 | O=C(NC(=O)c1c(F)cccc1F)Nc1ccc(OC(F)(F)C(F)OC(F)(F)F)c(Cl)c1 (stereo not given) | – | inactive
37 | COc1cc(OC)nc(NC(=O)NS(=O)(=O)c2cc(NC=O)ccc2C(=O)N(C)C)n1 | – | inactive
38 | CCC(C)(NC(=O)c1cc(Cl)c(C)c(Cl)c1)C(=O)CCl (stereo not given) | – | inactive
39 | CC1(c2ccc(Oc3ccccc3)cc2)OC(=O)N(Nc2ccccc2)C1=O (stereo not given) | – | inactive
40 | CCC(C)Nc1c([N+](=O)[O-])cc(C(C)(C)C)cc1[N+](=O)[O-] (stereo not given) | 3.41 µM (active) | –
